TrxR1 substrate – qHTS Assay for Substrates of Mammalian Selenoprotein Thioredoxin Reductase 1 (TrxR1): qHTS; Thioredoxin reductase 1, cytoplasmic (Rattus norvegicus), O89049; purified TrxR1 substrate turnover, NADPH consumption readout; Potency, µM (doses to about 114 µM), for the others: top-dose activity change, negative = substrate turnover; hit rate 0.01% among 390,000; AID 588456, 2011; note: potency is the fitted concentration of half-maximal effect; % is set by controls: 0 for no effect and ±100 for the full control effect; nearly all actives have a fitted effect of over 50% in size
Target sequence (O89049 whole entry, looked up): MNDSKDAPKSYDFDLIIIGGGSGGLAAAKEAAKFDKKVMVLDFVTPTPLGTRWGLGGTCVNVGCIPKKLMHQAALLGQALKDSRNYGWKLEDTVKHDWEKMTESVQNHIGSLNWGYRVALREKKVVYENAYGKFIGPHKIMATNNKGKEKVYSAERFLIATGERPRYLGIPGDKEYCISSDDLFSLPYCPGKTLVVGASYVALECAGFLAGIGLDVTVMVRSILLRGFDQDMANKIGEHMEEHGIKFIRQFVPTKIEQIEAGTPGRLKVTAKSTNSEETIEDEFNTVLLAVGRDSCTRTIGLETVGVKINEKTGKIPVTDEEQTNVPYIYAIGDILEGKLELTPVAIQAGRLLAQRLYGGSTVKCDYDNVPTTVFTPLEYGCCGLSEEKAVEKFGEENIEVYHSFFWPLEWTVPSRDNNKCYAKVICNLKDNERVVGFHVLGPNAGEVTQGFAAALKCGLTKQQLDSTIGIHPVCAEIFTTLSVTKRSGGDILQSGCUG
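Rat TrxR1, dispensed at 90 nM, was prereduced with 400 uM NADPH (final) for 5 min at ~22 deg C, then incubated with compound 15 min before 400 uM selenite. A first-read NADPH fluorescence drop versus no-compound background flagged substrates.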
A-T KAP1 phos – qHTS Assay for Identifying a Potential Treatment of Ataxia-Telangiectasia | hit rate 0.19% among 320,000 | AID 485349, 2010 | Potency, µM (titrated, usually from 57.5 µM), for the others: at the top dose activation, hits mostly activators | F2112 A-T fibroblasts, KAP-1 phosphorylation AlphaLISA; neocarzinostatin DNA damage 30 min before lysis; note: potency is the fitted concentration of half-maximal effect; % of control where 0% means no effect; nearly all actives have a fitted effect of over 45% in size
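ATM-like activity read as KAP-1 phosphorylation via AlphaLISA donor/acceptor antibody pairs after lysis and 6 hr at 25C. Cells were ATM-null patient fibroblasts (F2112, hTERT), dosed 60 min, then exposed to the DSB inducer NCS for 30 min.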
Pin1 inh – qHTS Assay to Find Inhibitors of Pin1 | Potency, µM (series often up to 115 µM), inactives show at the top dose activity, negative = inhibition, most hits filed as inhibitors | hit rate 0.009% among 390,000 | Pin1 FP peptide displacement, HiFluor488, 10 min | AID 504891, 2011 | Peptidyl-prolyl cis-trans isomerase NIMA-interacting 1 (Homo sapiens), Q13526; active = well fitted inhibition curve with a large enough effect in the polarisation, with a control signal flat, not every such curve was filed as active; inconclusive = small, poorly fitted or top-dose-only effect, or effect the other way, or a change in a side signal; inactive = no such curve, though single readings can be large or run the other way; the % refers to the polarisation; note: potency is the fitted concentration of half-maximal effect; % is set by controls: 0 for no effect and ±100 for the full control effect
Target sequence (Q13526 whole entry, looked up): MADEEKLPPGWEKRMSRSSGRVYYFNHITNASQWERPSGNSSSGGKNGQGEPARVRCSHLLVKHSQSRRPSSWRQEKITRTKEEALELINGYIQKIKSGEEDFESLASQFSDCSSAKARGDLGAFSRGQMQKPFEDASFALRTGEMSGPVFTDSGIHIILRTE
N370S GC mod – qHTS Assay for Inhibitors and Activators of N370S glucocerebrosidase as a Potential Chaperone Treatment of Gaucher Disease; N370S GC spleen homogenate, 4MU-glucoside fluorescence; Potency, µM (doses to about 59.4 µM), for inactives: top-dose activity change, negative = inhibition, usual class: inhibitors; hit rate 0.092% among 330,000;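 note: potency is the fitted concentration of half-maximal effect; 0% = full enzyme activity and -100% = no enzyme basal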
TrxR1 inh – qHTS Assay for Inhibitors of Mammalian Selenoprotein Thioredoxin Reductase 1 (TrxR1): qHTS. Thioredoxin reductase 1, cytoplasmic (Rattus norvegicus), O89049. recombinant rTrxR1, NADPH fluorescence consumption, selenite substrate. Potency, µM (series often up to 114 µM), inactives show at the highest dose activity change, negative = inhibition, actives largely listed as inhibitors. hit rate 1% among 390,000. AID 588453, 2011; note: potency is the fitted concentration of half-maximal effect; % is set by controls: 0 for no effect and ±100 for the full control effect; nearly all actives have a fitted effect of over 65% in size
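Rat TrxR1 (90 nM in the dispensed reagent) was pre-reduced with 400 uM NADPH for 5 min at room temperature, then incubated with compound for 15 min. After 400 uM selenite was added, NADPH fluorescence (Ex 340/Em 450 nm) was followed for 8 min.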
pAkt inh – HTS Assay for Inhibitors of Akt Phophorylation: Primary Screen | Neuro2A IGF-stimulated pAkt S473 HTRF, 20 min; hits give low values | activity change, % for hits at 50 µM | hit rate 0.32% among 360,000; in the data active = activity change below about -80%; inconclusive = mostly about -51% to -80%; note: % is set by controls: 0 for no effect and ±100 for the full control effect
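Neuro2A cells (4,500/well, DMEM with 0.5% FBS) were treated with compound at a single 50 µM final concentration, stimulated with 6 nM IGF for 20 min at 37 °C, and lysed. Phospho-Akt Ser473 was read by HTRF as 665/615 ratio ×10^4.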
* hit, by the source's call; i = inactive; ? = inconclusive; · = not tested or not shown; [ ] = another dose, or the depositor's remark. Shown are actives, neighbours in structure and some others; about 1.4% of the full set was active somewhere. Unless noted, calls come from the whole dose curve; as a rule, active = well fitted curve in the direction sought with a large enough effect; inconclusive = small, poorly fitted or top-dose-only effect, or another doubt; inactive = no such curve, though single readings can be large; an effect the other way counts as inactive or inconclusive.

SMILES | TrxR1 substrate | A-T KAP1 phos | Pin1 inh | N370S GC mod | TrxR1 inh | pAkt inh
CCN(Cc1ccccc1)C(=O)CS(=O)(=O)c1ccccc1 | 4% | 0% | -8% | -2% | 11% | i
CN(N=O)c1ccc2c(c1)Cc1ccccc1-2 | -2%[0.0914 µM] | · | · | · | 6% | ·
O=C(c1ccco1)N(Cc1cc2ccccc2[nH]c1=O)CC1CCCO1 (stereo not given) | 6%[57.1 µM] | -1% | 0% | 9% | -7% | i
COc1cc2c(cc1OC)C(c1cc(-c3cc(Cl)ccc3Cl)oc1C)=NCC2 | 7% | · | · | · | -7% | ·
COC(=O)c1ccc(CCc2cc(O)c(Br)cc2O)cc1 | 0% | · | -1% | · | 22µM* | i
COc1ccc(NC(=O)N[C@@H](CCSC)C(=O)O)cc1Cl | -2% | ? | -2% | 14% | 8% | -115%*
Cc1ccc(C(=O)OC(C)C(=O)NC2CCCCC2)cc1S(=O)(=O)N1CCCCC1 (stereo not given) | 2% | 4% | 2% | · | 19% | i
O=C(Cc1ccccc1)Nc1sc2c(c1C(=O)Nc1ccc(Cl)cc1)CCOC2 | · | · | 55% | · | · | ·
Cc1ccc(-c2csc(NC(=O)c3cccc(N4C(=O)CCC4=O)c3)n2)o1 | 2% | -1% | 2% | 0% | 20µM* | i
COc1ccc2c(c1)CC(N1CCN(C)CC1)c1cc(OC)ccc1S2 (stereo not given) | 2% | · | 4% | · | 5% | i
CCCCC(=O)NC(=S)Nc1cccc(NC(=O)c2ccco2)c1 | 1% | -3% | -1% | -7% | 8.9µM* | i
COc1cc(CNc2ccc3c(c2)CCC3)cc(OC)c1O | 7% | -2% | 1% | 2% | 0.4µM* | i
Cc1ccc(/C=C2/C(=O)ON=C2c2ccccc2)o1 | -6% | -1% | 7% | -3% | 4µM* | i
CCCCCCCCCCCCCCCC(C)C1=NCCN1 (stereo not given) | 0% | · | · | · | 16% | ·
COCCn1c(SCC(=O)c2ccc3c(c2)OCCO3)nnc1-c1ccco1 | 6% | 0% | 8% | 2% | ? | i
COc1ccc(-c2nc(-c3ccncc3)no2)cc1 | 1% | 7% | 1% | -9% | 8% | i
O=C1C=C(C2OC(CO)C(O)C2O)C(=O)N1 (stereo not given) | 4% | · | -3% | · | 7.1µM* | i
CC(=C/C(=O)O)/C=C/c1ccco1 | -12% | -2% | -9% | 13% | 28µM* | i
O=C(CNC(=O)c1cccc(Cl)c1)OC(C(=O)Nc1cc(C(F)(F)F)ccc1Cl)c1ccccc1 (stereo not given) | · | · | 20% | · | · | ·
Cc1cc(C)nc(SCc2cc(=O)c(OC(=O)c3ccc(S(=O)(=O)N4CCCC4)cc3)co2)n1 | 4% | 10% | 7% | -16% | 16µM* | i
O=c1c2cc(Br)ccc2nc(-c2ccccc2)n1O | -14% | 0.71µM* | 7% | -6% | 3%[57.1 µM] | i
CCC(C)Nc1nc(-c2c[nH]c3ccccc23)cs1 (stereo not given) | -8% | 35µM* | 29% | -23% | -20% | i
Oc1cccc(/C=N/N=C/c2cccc(O)c2O)c1O | 4%[57.1 µM] | -4% | -4% | 3% | 8%[57.1 µM] | i
CN(C)c1ccc(/C=C2\C=Cc3ccccc32)cc1 | -5% | · | · | · | -15% | ·
Cc1c(Cl)cccc1NC(=O)C1CCCN(c2nnc(-n3c(C)ccc3C)s2)C1 (stereo not given) | 1% | · | -2% | · | -4% | ·
SMILES | TrxR1 substrate | A-T KAP1 phos | Pin1 inh | N370S GC mod | TrxR1 inh | pAkt inh
COc1ccc(S(=O)(=O)N2CCN(C(=O)/C=C/c3ccco3)CC2)cc1 | -2% | -4% | ? | 0% | 13µM* | i
O=C(CN1C(=O)CCC1=O)Nc1ccc(Br)cc1 | 1% | 6% | -1% | 1% | -18% | -103%*
CCOc1ccc(-c2cccc(NS(=O)(=O)c3ccccc3C(F)(F)F)c2)nn1 | 2%[57.1 µM] | · | -1% | · | 17%[57.1 µM] | ·
CCSC1=NS(=O)(=O)c2ccccc21 | · | · | -8% | · | · | ·
NC1CCN(c2nc(-c3ccc(Br)cc3)cs2)CC1 | · | · | -16% | · | · | ·
COc1ccc(S(=O)(=O)N2CN(Cc3ccco3)c3nc4ccccc4nc32)cc1 | 22% | 4% | ? | -10% | 35µM* | ·
CCC1CO/C(=C(\C(Cl)=C(Cl)Cl)[N+](=O)[O-])N1 (stereo not given) | 4% | 7% | ? | -6% | 16µM* | i
Cc1cc(Sc2nc(N)ncc2[N+](=O)[O-])ncn1 | 10%[57.1 µM] | -22% | -2% | 2% | 1.6µM* | i
COC(=O)c1ccc(CSc2n[nH]c(=S)s2)o1 | -1%[57.1 µM] | -2% | -11% | 21% | -13%[57.1 µM] | -100%*
O=C(NC(NNc1ccc([N+](=O)[O-])cc1)(C(F)(F)F)C(F)(F)F)c1ccc(F)cc1 | -25% | 3% | 14% | -2% | 28µM* | i
S=c1nc[nH]c2n[nH]nc12 | -3% | · | · | · | -5% | ·
Cc1nc2c(=O)n(C)c(=O)n(C)c2nc1Cl | 60%[57.1 µM] | 1% | -4% | 10% | 2µM* | i
O=C(Oc1ccnc2cc(Cl)ccc12)N1CCCCCC1 | 2% | 15% | 9% | 0% | 1% | -96%*
CCSc1ncc(Cl)c(C(=O)N2CCN(c3ccc(OC)cc3)CC2)n1 | -5% | · | -4% | · | 1% | ·
O=S(=O)(/C=C/c1ccccc1)NC1CCCCCC1 | -5% | 12% | -6% | -10% | 22%[57.1 µM] | i
Cc1ccc2nc(CN3CCN(S(=O)(=O)c4ccc(F)cc4)CC3)oc2c1 | -5%[57.1 µM] | · | -5% | · | 0%[57.1 µM] | ·
Cc1cc(S(=O)(=O)ON2C(=O)c3ccccc3C2=O)ccc1F | 25% | 7% | -7% | -11% | ? | i
Cc1ccc(/C=C/C(=O)c2ccc([N+](=O)[O-])o2)cc1 | -4% | ? | -1% | 2% | 6.3µM* | i
N#CC(C#N)=C1C=CC=CN1/C(=C\c1ccco1)C(=O)c1ccccc1 | -15% | -10% | -7% | 27% | 1.6µM* | i
CCOC(=O)N1CCN(c2ccnc3cc(Cl)ccc23)CC1 | -2%[0.0914 µM] | 2% | -6% | -1% | 17% | i
COc1cccc(C2c3c(ncn(-c4ccccc4C(C)(C)C)c3=N)Oc3ccc4ccccc4c32)c1 (stereo not given) | · | · | 20% | · | · | ·

From PubChem
